Results taken from the supplement of paper PMC6555819.

Columns and labels:
Assay in all cases: PBM binding z-score (relative to random genomic background probes); higher = stronger binding; sequences stand for … in GC…GCGATTGACAGCGTAGAATGAAGG
[1] = test system: PPARg:RXRa DBDmut IVT, anti-RXR (DBD mutation: RXRa K156A/R161A, NR concentration 270 nM, RXRa partner concentration 90 nM)
How it was run: (§1)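 Each nuclear receptor dimer, without ligand, was incubated for 1 h on custom Agilent 4×180K protein-binding microarrays. Binding was detected with antibodies against each partner (one per run), and scanned fluorescence was regression-normalized. The binding z-scores are referenced to random human genomic background probes.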

[2] = test system: PPARg:RXRa IVT, anti-PPARg (NR concentration 270 nM, RXRa partner concentration 90 nM)
How it was run: as §1

[3] = test system: PPARg DBDmut:RXRa IVT, anti-PPARg (DBD mutation: PPARg1 K132A/R137A, NR concentration 270 nM, RXRa partner concentration 90 nM)
How it was run: as §1

[4] = test system: PPARg DBDmut IVT, anti-PPARg (DBD mutation: PPARg1 K132A/R137A, NR concentration 270 nM)
How it was run: as §1

[5] = test system: PPARg homodimer (NR concentration 180 nM)
How it was run: as §1

[6] = test system: PXR:RXRa (NR concentration 270 nM, RXRa partner concentration 90 nM)
How it was run: as §1

[7] = test system: PXR homodimer (NR concentration 270 nM)
How it was run: as §1

[8] = test system: RARa:RXR (NR concentration 270 nM, RXRa partner concentration 90 nM)
How it was run: as §1

[9] = test system: RARa homodimer (NR concentration 270 nM)
How it was run: as §1

[10] = test system: RARb:RXRa (NR concentration 270 nM, RXRa partner concentration 90 nM)
How it was run: as §1

Sequence	PBM binding z-score [1]	PBM binding z-score [2]	PBM binding z-score [3]	PBM binding z-score [4]	PBM binding z-score [5]	PBM binding z-score [6]	PBM binding z-score [7]	PBM binding z-score [8]	PBM binding z-score [9]	PBM binding z-score [10]
CAAACTAGGTCGCAGAGGTCAAAGTCCGTGCGTA	6.57	7.05	2.76	1.62	3.69	6.55	7.19	7.01	1.48	4.5
CCGAGTTGGTTATGGGGCATTCAGGCAACGGTGA	0.136	0.993	-0.435	-0.836	0.998	0.00372	0.402	0.155	0.692	0.288
CCGACTGGGGCAGAAAGGGTACCATACCATCCGG	0.57	0.77	-0.394	-1.37	-0.287	-0.615	-0.768	-0.429	-0.298	0.605
TCATATAGGTAGATGCTAGGTGAAAGTCCGATCT	2.54	0.996	0.387	0.246	0.348	0.415	0.366	0.657	0.534	0.174
CCTACTGGGCCACGAAAGGTCATTGAGTCAGTGA	5.96	6.12	0.241	-0.3	3.76	5.49	1.93	5.72	1.51	4.04
CCAGACAGGGGAAAGGTAACTCAGTCTGGTACGC	-0.0945	0.279	-0.482	-1.01	0.356	0.0184	-0.106	0.15	-0.374	0.202
CCTGCTAGGTCATGGTCAGCAAATCTACAGTATG	4.25	3.63	0.173	-0.183	1.03	1.15	-0.302	2.22	0.017	3.7
AATACAGGGTCATCGTAGGCCAGAGTACGCACAG	2.76	4.32	1.59	1.19	1.96	4.94	0.48	4.82	0.854	4.37
ATGGAAAGGTCGAGGTGAGTATAGAGAAAGGGAA	0.536	2.48	1.74	0.527	1.67	2.55	1.05	3.1	1.32	4.07
GCGACTGGGGCATCAGCAGGTTACCATCACTTAA	4.02	3.08	-0.268	-0.441	0.406	-0.239	-0.641	0.272	-0.548	0.891
TCATATAGGTAATACGGGTGAAAGTCGGCATCTA	3.97	3.5	0.9	0.874	0.552	0.662	0.363	1.01	1.49	0.495
AGAATGAGGTTATACGTAGATAAGGGAAGAAAGT	2.89	2.2	1.07	1.1	0.963	1.17	0.795	1.65	0.439	1.37
ATACCAAGGTGATCGTTAGGTCGTTGATACTAAC	0.451	1.04	0.332	1.27	0.52	0.494	0.467	1.25	0.0968	0.816
GCTAGCAGGCCATTTGGCTCACTCAATGACGGGC	0.892	-0.288	-1.29	-1.19	-1.62	-1.01	-0.87	-0.778	-0.899	-0.0959
TAGCCTGGGTCATGCGGGCCAGTATAGTGTCGGC	0.519	2.76	-0.229	0.545	0.758	1.64	-0.615	2.42	-0.605	3.18
GCGACTGTGGCAAAGCAGGTTACCATAAGGTTGG	0.686	0.528	-0.512	-1.16	-0.377	-0.184	-0.793	-0.0448	-0.9	-0.0264
TCTATTAGTTGATTAAGGCAACCGAAACAGCGGA	2.31	0.341	1.4	0.689	0.977	0.454	0.378	0.873	1.34	0.0773
CGTCAAAGTTCAACTAAAGTAACGTAAAGCACGC	0.164	2	1.4	1.46	3.19	4.82	3.3	4.03	2.17	5.28
CCTAGTAGGCCAATCTGGGTCACTCAAGGCTTGA	6.2	6.35	0.0197	-0.994	0.502	1.07	-0.356	1.39	-0.858	1.78
ACAGACAGGTGATGCAGGTAACTCAGGCTATCAT	0.0988	0.729	0.0271	0.231	0.328	-0.33	0.04	-0.107	0.231	-0.0709
AGTCAAAGTTCAGGACGAGGTAACGTCAAGCACG	-0.313	1.89	0.047	-0.603	3.18	3.06	1.42	3.01	1.63	4.25
ATCTAAAGGTCGACGAGGTGAGTATACACCGTTT	0.916	2.35	0.97	0.877	1.81	3.26	0.284	3.76	1.29	3.91
TCGTATAGGTAAAGGTGAAAGTCGAACGATATGA	2.04	2.57	0.89	0.655	1.4	0.71	0.0439	1.58	0.749	2.07
